USP8 block: inhibitors of human USP8 deubiquitinase; Ubiquitin carboxyl-terminal hydrolase 8 (Homo sapiens), P40818; purified USP8, Ub-rhodamine cleavage fluorescence, 30 min; inhibition, % at 20 µM; hit rate 4.2% among 47,000
USP30 inh: inhibitors of human USP30 deubiquitinase | AID 1645860, 2021 | hit rate 5.3% among 47,000 | inhibition, % at 25 µM | Ubiquitin carboxyl-terminal hydrolase 30 (Homo sapiens), Q70CQ3 | purified USP30, Ub-rhodamine cleavage fluorescence
USP17 block: inhibitors of human USP17 deubiquitinase; purified USP17, Ub-rhodamine cleavage fluorescence, 3 h; inhibition, % at 50 µM; hit rate 6.5% among 47,000; Ubiquitin carboxyl-terminal hydrolase 17-like protein 5 (Homo sapiens), A8MUK1
OTUD3 inh: inhibitors of human OTUD3 deubiquitinase; purified OTUD3, Ub-rhodamine fluorescence, 2 h; hit rate 0.7% among 47,000; inhibition, % at 25 µM
USP28 block: inhibitors of human USP28 deubiquitinase. Ubiquitin carboxyl-terminal hydrolase 28 (Homo sapiens), Q96RU2. purified USP28, Ub-rhodamine cleavage fluorescence, 30 min. inhibition, % at 25 µM. hit rate 3% among 47,000. AID 1645857, 2021
An asterisk follows results filed as active; · = no result given. The list is not random: actives were taken first. Their share in the collection is about 13%. No stated cut-off is given here; in the data, active means inhibition above about 30%; inactive means the rest.

SMILES	USP8 block	USP30 inh	USP17 block	OTUD3 inh	USP28 block
COc1ccc(NC(=O)N(C2=NCCC2)c2cccc(C)c2C)cc1	3	19	0	7	14
O=C(Cn1c(=O)n(Cc2ccc(F)cc2)c(=O)c2sccc21)Nc1cccc(Cl)c1	-1	28	65*	-8	0
Cc1nn(-c2ccc(Cl)cc2)c2[nH]c(=O)c(CNc3ccc4c(c3)OCCO4)cc12	80*	-187	-31	-39	-51
Cc1ccc(-c2cc(NC(=O)C(C)C)c(=O)n(CC(=O)Nc3cccc(F)c3)n2)cc1	-1	-13	-1	-2	-7
CC(C)C(=O)Nc1ccc2c(c1)CCC(=O)N2Cc1ccccc1	-8	3	-7	-7	-2
O=[N+]([O-])c1cccc(CSc2nnc(/C=C/c3ccccc3)o2)c1	10	26	18	12	58*
Cc1cccc(C)c1NC(=O)C1(NC(=O)C(C)O)CCCC1 (configuration not stated)	1	·	10	2	·
FC(F)(F)c1cccc(CSc2ccc3nnc(-c4ccccn4)n3n2)c1	2	32*	-1	-3	78*
O=C(C1Cn2ccnc2C2(CCN(Cc3ccccc3)CC2)O1)N1CCCCC1 (configuration not stated)	-275	-28	-48	0	-9
Cc1cc(CSc2nnc(-c3c[nH]c4ccccc34)n2C2CC2)no1	15	14	2	12	16
COc1ccc(-c2c(C)nn3c2ncc2c(=O)n(-c4ccccc4C#N)ccc23)cc1	4	6	-1	0	2
O=C(NCc1ccccc1CN1CCCC1)c1cccc2cccnc12	0	-27	3	-12	37*
Fc1cccc(-c2nnc3ccc(SCc4ccccn4)nn23)c1	-113	30*	23	15	12
O=C1Nc2cc(C(=O)N3CCN(c4ccccn4)CC3)ccc2N2CCCCC12 (configuration not stated)	-18	-11	-2	6	0
Clc1ccc(OCc2nc(-c3ccn4cnnc4c3)no2)cc1	-6	-99	14	-91	45*
COc1ccc(/C=C/c2ccc(=O)n(Cc3ccccc3)n2)cc1	9	16	20	9	13
O=C(Nc1nccn(-c2cccc(F)c2)c1=O)c1ccccn1	-190	91*	49*	14	72*
c1ccc2ncc(CN3CCC[C@H]3c3nc(-c4ccc(-n5ccnc5)nc4)no3)cc2c1	14	-19	41*	-7	-11
O=c1c2cnc(N3CCCCC3)nc2ccn1Cc1ccc2c(c1)OCO2	42*	-40	3	-2	1
O=C(c1ccccc1)N1CCCC(c2nnc3ccccn23)C1 (configuration not stated)	-4	-46	-15	-13	-15
O=C(COc1ccc(-c2cnc3ccccc3n2)cc1)NC1CC1	2	9	-4	3	-3
COc1ccc(Cl)cc1C(=O)Nc1cnc(N2CCOCC2)nc1	-15	-15	·	-8	-16
Cc1cccc(C)c1OCCN1C(=O)C2CN(C(N)=O)CCN2C1=O (configuration not stated)	1	18	8	11	4
O=C1CC(C(=O)Nc2cccc(Br)c2)c2ccc(F)cc2N1 (configuration not stated)	14	11	11	10	39*
O=C(NCc1ccc(-c2nc3ncccc3o2)cc1)c1ccccc1	32*	25	14	9	17
SMILES	USP8 block	USP30 inh	USP17 block	OTUD3 inh	USP28 block
OC(CN1CCN(c2ccc(F)cc2)CC1)c1ccc2c(c1)CCN2 (configuration not stated)	18	61*	58*	13	17
Cc1ccc(CN2CN(C3CCN(C(=O)CC(C)(C)C)CC3)CC2=O)cc1	0	3	2	3	0
Cn1nccc1C(=O)N[C@@H]1C[C@@H](Oc2cccnc2)[C@H](O)[C@H]1N1CCCCC1	2	4	-1	9	-1
COc1cc(CO)cc2c1C(=O)c1c(O)cc(O)cc1C2=O	5	29	8	0	6
Cc1nn(C)cc1C(=O)N1CCOC(c2cncc(-c3cccc(F)c3)n2)C1 (configuration not stated)	0	2	-4	1	-2
CC(NC(=O)Cc1ccc(Cl)cc1)C(=O)Nc1nc2ccccc2[nH]1 (configuration not stated)	-18	-17	-15	-8	-7
Cc1c(S(=O)(=O)N2CCCCC2)cc(C(=O)NCc2ccccc2)n1C	-151	0	1	2	-4
Cc1cccc(NC(=O)c2nc(N3CCOCC3)c3cnn(C)c3n2)c1	1	42*	44*	9	19
Cc1ccccc1-c1nnc(-c2ccc(C(=O)NCc3ccccc3F)cc2)o1	10	66*	36*	0	28
CC1Cc2cc(S(=O)(=O)N3CCCCCC3)ccc2N1C(=O)C1CC1 (configuration not stated)	-22	-7	-6	-2	17
COc1cccc(NC(=O)CSc2nnc(-c3cc4cccc(OC)c4o3)n2C)c1	1	50*	60*	11	7
Cc1cc(C)n(-c2ccnc(N3CCC(C(=O)N4CCN(c5ccccn5)CC4)CC3)n2)n1	5	5	-4	4	30*
N#C/C(=C\c1cccc(Oc2ncccn2)c1)c1ccc2c(c1)OCO2	3	·	30*	12	·
Cc1cc(Nc2ccc(C)c(Cl)c2)n2nc(-c3ccco3)nc2n1	35*	-162	-50	-34	-34
Cc1ccc(NC(=O)c2cc(-c3ccccc3)c(N3CCOCC3)s2)cc1	-1	-32	-10	2	0
O=C(Cn1c(=O)c2cccn2c2ccccc21)NCc1ccc(F)cc1	17	-138	0	0	2
O=C(Oc1ccc(-n2cnnn2)cc1)c1ccccc1Br	45*	0	33*	3	2
COc1cccc(N2CCN(c3ccc4nnc(CCC(=O)NCCC5=CCCCC5)n4n3)CC2)c1	69*	8	·	2	2
